From PubChem BioAssay AID1159580 (chemical genetic matrix, 2015)
Several values for one entry are separate records, joined by “and”; a condition that tells them apart may be missing. Equal values may be shown once. Out of some 5,500 compounds screened, about 2,000 (36%) were called active. Another 18% or so got no clear call; they are omitted. No stated cut-off is given here; in the data, active means normalized growth mostly below about 0.91 (no sharp cut-off); inconclusive means no clear call, values can overlap the other calls; inactive means mostly above about 0.92. This is one part of the list.

Assay: chemical genetic growth profiling, strain panel (AID 1159580);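 further: tested at 20 µM; growth read once vehicle control cultures reached saturation at 30 °C; 1 = growth at the plate median or of vehicle wells; lower values mean less growth of the strain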
Details: S. cerevisiae deletion strains, growth OD

Measured: normalized growth

C[C@H]1C(=O)O[C@@H]2CCN3CC=C(COC(=O)[C@](C)(O)[C@]1(C)O)[C@H]23
inactive: locus YAL021C, strain ccr4, hits give low values 1 | locus YAL026C, strain drs2, hits give low values 0.991 | locus YAL030W, strain snc1, hits give low values 0.989 | locus YBL061C, strain skt5, hits give low values 0.995 | locus YBR009C, strain hhf1, hits give low values 0.993 | locus YBR021W, strain FUR4, hits give low values 0.978 | locus YBR023C, strain chs3, hits give low values 0.995 | locus YBR171W, strain sec66, hits give low values 0.987 | locus YBR229C, strain ROT2, hits give low values 0.989 | locus YBR231C, strain swc5, hits give low values 0.984 | locus YBR279W, strain paf1, hits give low values 0.99 | locus YCL011C, strain gbp2, hits give low values 0.997 | locus YCL016C, strain dcc1, hits give low values 0.999 | locus YCL029C, strain bik1, hits give low values 0.99 | locus YCL069W, strain vba3, hits give low values 0.995 | locus YCR088W, strain abp1, hits give low values 0.992 | locus YDL005C, strain med2, hits give low values 0.992 | locus YDL035C, strain GPR1, hits give low values 0.999 | locus YDL040C, strain nat1, hits give low values 0.991 | locus YDL074C, strain BRE1, hits give low values 1.02 | locus YDL101C, strain DUN1, hits give low values 0.99 | locus YDL134C, strain PPH21, hits give low values 0.968 | locus YDL185W, strain tfp1, hits give low values 0.984 | locus YDL192W, strain arf1, hits give low values 0.981 | locus YDR001C, strain nth1, hits give low values 0.99 | locus YDR069C, strain doa4, hits give low values 0.99 | locus YDR101C, strain arx1, hits give low values 0.994 | locus YDR137W, strain rgp1, hits give low values 0.972 | locus YDR159W, strain sac3, hits give low values 0.984 | locus YDR162C, strain NBP2, hits give low values 0.996 | locus YDR195W, strain ref2 0.945 | locus YDR297W, strain sur2, hits give low values 0.998 | locus YDR318W, strain mcm21, hits give low values 0.996 | locus YDR334W, strain swr1, hits give low values 0.995 | locus YDR335W, strain msn5, hits give low values 0.989 | locus YDR388W, hits give low values 0.997 | locus YDR392W, strain spt3, hits give low values 0.995 | locus YDR502C, strain sam2, hits give low values 0.99 | locus YEL003W, strain gim4, hits give low values 0.991 | locus YEL037C, strain rad23, hits give low values 0.996 | locus YEL061C, strain CIN8 (second series), hits give low values 0.99 | locus YEL061C, strain CIN8, hits give low values 0.995 | locus YER015W, strain faa2, hits give low values 0.998 | locus YER016W, strain bim1, hits give low values 0.989 | locus YER110C, hits give low values 0.986 | locus YER111C, strain swi4, hits give low values 0.969 | locus YER155C, strain BEM2 (second series), hits give low values 0.937 | locus YER155C, strain BEM2, hits give low values 0.988 | locus YER167W, strain BCK2, hits give low values 0.982 | locus YFR010W, strain ubp6, hits give low values 0.99 | locus YGL078C, strain dbp3, hits give low values 0.988 | locus YGL086W, strain mad1, hits give low values 1.01 | locus YGL167C, strain pmr1, hits give low values 0.994 | locus YGL173C, strain kem1, hits give low values 0.994 | locus YGL227W, strain vid30, hits give low values 0.982 | locus YGL240W, strain doc1, hits give low values 0.987 | locus YGL248W, strain PDE1, hits give low values 0.997 | locus YGL253W, strain hxk2, hits give low values 0.994 | locus YGR135W, strain pre9, hits give low values 0.987 | locus YGR229C, strain SMI1, hits give low values 1 | locus YGR252W, strain gcn5, hits give low values 0.98 | locus YHR013C, strain ard1, hits give low values 1 | locus YHR027C, strain rpn1, hits give low values 0.991 | locus YHR030C, strain SLT2, hits give low values 0.986 and 0.998 | locus YHR079C, strain IRE1 (second series), hits give low values 0.994 | locus YHR079C, strain IRE1, hits give low values 0.985 | locus YHR094C, strain hxt1, hits give low values 0.991 | locus YHR129C, strain ARP1, hits give low values 0.989 | locus YHR142W, strain chs7, hits give low values 1 | locus YHR200W, strain rpn10, hits give low values 0.991 | locus YIL066C, strain RNR3, hits give low values 0.992 | locus YIL073C, strain SPO22, hits give low values 0.969 | locus YIL125W, strain kgd1, hits give low values 0.995 | locus YIR030C, strain dcg1, hits give low values 0.99 | locus YJL092W, strain hpr5, hits give low values 0.97 | locus YJL095W, strain BCK1 (second series), hits give low values 0.984 | locus YJL095W, strain BCK1, hits give low values 1.02 and 1 | locus YJL115W, strain asf1, hits give low values 0.969 | locus YJL129C, strain trk1, hits give low values 0.968 | locus YJL134W, strain LCB3, hits give low values 0.994 | locus YJL154C, strain vps35, hits give low values 0.991 | locus YJL164C, strain tpk1, hits give low values 1.01 | locus YJL166W, strain qcr8, hits give low values 0.987 | locus YJL168C, strain set2, hits give low values 0.997 | locus YJL187C, strain SWE1 (second series), hits give low values 0.995 | locus YJL187C, strain SWE1, hits give low values 0.996 | locus YJR043C, strain POL32, hits give low values 1.01 | locus YJR066W, strain TOR1, hits give low values 0.944 | locus YKL009W, strain mrt4, hits give low values 0.983
